Compounds with a hit are over-represented: about 6.6% of the library has one in this group of screens.
PTAP TSG101 blk: blocks PTAP/TSG101 interaction to inhibit HIV-1 budding. Q99816. Fluorescence polarization, FITC-PTAP peptide / Tsg101 binding. Potency, µM (series often up to 115 µM), for inactives: at the highest dose activity change, negative = inhibition, hits mostly inhibitors. 340,000 tested, under 10 active; active = well fitted inhibition curve with a large enough effect in the main read-out, with a control signal flat, not every such curve was filed as active; inconclusive = small, poorly fitted or top-dose-only effect, or effect the other way, or a change in a side signal; inactive = no such curve, though single readings can be large or run the other way; also: % of control where 0% means no effect
Target sequence (Q99816 whole entry, looked up): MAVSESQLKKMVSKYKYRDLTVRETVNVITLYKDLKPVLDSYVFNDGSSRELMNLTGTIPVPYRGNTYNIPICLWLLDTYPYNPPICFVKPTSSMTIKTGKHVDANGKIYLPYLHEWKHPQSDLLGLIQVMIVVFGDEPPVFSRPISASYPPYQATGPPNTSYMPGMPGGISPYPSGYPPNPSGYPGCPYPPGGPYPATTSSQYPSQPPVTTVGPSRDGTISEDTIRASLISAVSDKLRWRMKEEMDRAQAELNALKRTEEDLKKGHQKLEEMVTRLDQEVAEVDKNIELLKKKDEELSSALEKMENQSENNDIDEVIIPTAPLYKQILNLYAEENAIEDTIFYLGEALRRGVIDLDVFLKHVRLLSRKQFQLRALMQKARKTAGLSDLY
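Steps: Tsg101 binding domain dispensed (10 uM final), compounds pinned in DMSO, FITC-labeled PTAP-motif peptide added (50 nM final); after 20 min binding at room temperature, polarization measured.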
KB-V1 MDR tox: KB-V1 MDR subline cytotoxicity; KB-V1 MDR cells viability, CellTiter-Glo, 72 h; 400,000 compounds, 3.4% hits; Potency, µM (doses to about 46.1 µM), usual class: cytotoxic; AID 1347076; also: % is scaled to controls: 0 for no effect and ±100 for the full control effect; nearly all actives have a fitted effect of over 60% in size
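KB-V1 MDR subline cells in DMEM (phenol-red free, 10% FBS) exposed to compounds in qHTS concentration series for 72 h at 37 degrees C. Viability read by CellTiter-Glo luminescence; concentration-effect curves fitted after normalization and correction.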
MCF10A rerep: induces DNA re-replication in MCF 10a normal breast cells | 350,000 compounds, 2.9% hits | AID 624296 | Potency, µM (highest dose often 46.1 µM), for the others: at the highest dose activity, positive = re-replication, hits mostly activators | MCF 10A DNA re-replication, Hoechst nuclear intensity, 48 h; also: % of control where 0% means no effect; nearly all actives have a fitted effect of over 50% in size
SW480 rereplic: induces DNA re-replication in SW480 colon adenocarcinoma cells; 340,000 compounds, 1.8% hits; SW480 DNA re-replication, Hoechst DNA content imaging, 48 h; Potency, µM (series often up to 46.1 µM), inactives show top-dose re-replication activation, usual class: activators; also: % of control where 0% means no effect; nearly all actives have a fitted effect of over 55% in size
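Readout is total intensity of Hoechst-stained nuclei, excited at 405 nm and collected at 500-530 nm. Compound treatment lasted 48 hr at 37 C in 5% CO2 before staining.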
KB-3-1 tox: kills parental KB-3-1 adenocarcinoma cells. KB-3-1 viability, CellTiter-Glo ATP luminescence, 72 h. Potency, µM (highest dose often 46.1 µM), usual class: cytotoxic. 400,000 compounds, 1.4% hits. AID 1347075; also: % is scaled to controls: 0 for no effect and ±100 for the full control effect; nearly all actives have a fitted effect of over 60% in size
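Cells are dispensed, compounds pinned in, plates held at 37 °C for 72 h, then CellTiter-Glo is added and luminescence read after 10 minutes. Cell line: parental KB-3-1 in phenol-red-free DMEM, 10% FBS.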
RGS4 inhibitor: human RGS4 inhibition. Transcreener GDP fluorescence polarization, RGS4-accelerated GTP hydrolysis. Potency, µM (doses to about 114 µM), inactives show at the highest dose activity change, negative = inhibition, most hits filed as inhibitors. 390,000 compounds, 0.039% hits. AID 504845; also: % is scaled to controls: 0 for no effect and ±100 for the full control effect; nearly all actives have a fitted effect of over 75% in size
Target sequence (P49798 whole entry, looked up): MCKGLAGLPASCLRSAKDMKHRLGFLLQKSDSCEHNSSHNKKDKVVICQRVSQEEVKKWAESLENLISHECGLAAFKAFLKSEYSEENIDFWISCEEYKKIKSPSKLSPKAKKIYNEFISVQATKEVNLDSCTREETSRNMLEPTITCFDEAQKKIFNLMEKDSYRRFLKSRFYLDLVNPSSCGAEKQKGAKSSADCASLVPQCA
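MLSMR compounds (23 nl, pin-transferred) preincubated 10 min at room temperature with a 500nM (2x) first reagent, then RGS4 at 900nM (2x) plus Transcreener GDP mix added; fluorescence polarization (620/688 nm) read before and after 90 min at 30 °C.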
Numbers without * were called inactive; i = inactive; ? = inconclusive; . = no result given; ! = not active in a repeat; [ ] = remark or other dose. Unless noted, calls follow the shape of the dose curve; as a rule, active = well fitted curve in the direction sought with a large enough effect; inconclusive = small, poorly fitted or top-dose-only effect, or another doubt; inactive = no such curve, though single readings can be large; an effect the other way counts as inactive or inconclusive. Potency is read from the fitted curve at half-maximal effect.

SMILES | PTAP TSG101 blk | KB-V1 MDR tox | MCF10A rerep | SW480 rereplic | KB-3-1 tox | RGS4 inhibitor
O=C(C#Cc1ccccc1)Nc1cccc(F)c1 | 2% | ? | ? | ? | 23µM* | -12%
CCOC(=O)c1c(NC(=O)Nc2ccc(C)cc2)sc2c1CCN(C)C2 | 5% | i | ? | 18µM* | i | 15%
CC(OC(=O)C1CCN(S(=O)(=O)c2ccc(C(C)(C)C)cc2)CC1)C(=O)N1CCOCC1 (stereo unspecified) | -3% | 16µM* | ? | 1% | i | ?
CC(=O)c1ccc2noc(-c3ccc(Cl)cc3)c2c1 | -3% | i | ? | 16µM* | i | 4%
COc1cc2nc(=S)n3[nH]c(COc4ccccc4C)nc3c2cc1OC | -2% | 0.92µM* | 12% | -5% | ? | -11%
COc1ccc(NC(=O)CSC2=Nc3ccccc3C3=NC(CCC(=O)NC4CCCCC4)C(=O)N23)cc1Cl (stereo unspecified) | . | i | . | . | i | -4%
COc1ccccc1NC(C)C(=O)c1c(C)[nH]c2ccccc12 (stereo unspecified) | . | i | . | . | i | .
O=C(O)c1ccc(N/N=C/C2=C(N3CCOCC3)C(=C\c3ccccc3)/CC2)cc1 | ? | i | ? | 18µM* | i | ?
Cc1ccc(NS(=O)(=O)c2cccc(C(=O)N3CCN(c4ncccn4)CC3)c2)cc1 | -1% | 8.2µM* | ? | 5% | i | -10%
CCC(=O)Nc1ccc(/C(C)=N/NC(=O)c2c(Br)c(C)nn2C)cc1 | -3% | 7.3µM* | 10% | 12% | i | 0%
COc1cccc(CNC(=O)CN2C(=O)N(c3cc(C)ccc3C)S(=O)(=O)c3ccccc32)c1OC | . | i | . | . | i | 3%
COC1=C(N)C(=O)c2nc(C)ccc2C1=O | -1% | ? | 11% | ? | 4.6µM* | -52%
Cc1ccccc1CN1C(=O)c2ccccc2S(=O)c2ccc(C(=O)NCc3ccco3)cc21 (stereo unspecified) | . | i | . | . | i | -19%
COc1ccc(-c2c(C#N)c(SCC(=O)Nc3ccc(C)cc3)nc(C)c2C(=O)Nc2ccccc2)cc1 | . | i | . | . | i | 14%
C#CCOCCOCCOCCNc1nc(N2CCN(C(=O)CCCCCCCCCCNC(=O)[C@@H](CCSC)n3cc(CCO)nn3)CC2)nc(N2CCN(C(=O)CCCCCCCCCCNC(=O)[C@H]([C@@H](C)CC)n3cc(CCCCN=C(N)N)nn3)CC2)n1 | ? | ? | -10% | -7% | 16µM* | ?
O=S(=O)(c1ccc(F)cc1)N1CCN(c2nc(-c3cccs3)nc3cc(Cl)ccc23)CC1 | . | . | . | . | . | -10%
Cc1ccccc1C(=O)Nc1cccc(OCc2cc(=O)n3cccc(C)c3n2)c1 | . | . | . | . | . | -12%
CCNC(=S)NC1CC2CCC(C1)N2Cc1ccccc1 (stereo unspecified) | -9% | i | -5% | 0% | i | 18%
O=C(NCCc1ccco1)C(=O)NCC1OCCCN1S(=O)(=O)c1ccccc1 (stereo unspecified) | -3% | i | 11% | 15% | i | -17%
CC(Sc1nc(N)c2c3c(sc2n1)CSC(C)(C)C3)C(=O)Nc1ccccc1 (stereo unspecified) | 0% | 21µM* | ? | ? | ? | ?
CCOC(=O)N1CCC(Nc2c(N3CCN(c4cc(Cl)ccc4C)CC3)c(=O)c2=O)CC1 | -4% | ? | 11% | 4% | ? | 11%
COc1ccccc1N=c1oc2cc(O)ccc2cc1C(=O)NCC1CCCO1 (stereo unspecified) | -8% | i | 7% | 13% | i | 9%
O=C(NCCc1ccccc1Cl)c1cc2ccccn2n1 | . | i | . | . | i | 0%
Cc1nc2ccccn2c1C(=O)Nc1ccc2c(c1)OCCO2 | -3% | i | 1% | 2% | ? | 1%[11.4 µM]
COc1cc(/C(O)=C(\C#N)c2nc3ccccc3[nH]2)cc(OC)c1OC | -1% | i | 15µM* | ? | i | -22%
SMILES | PTAP TSG101 blk | KB-V1 MDR tox | MCF10A rerep | SW480 rereplic | KB-3-1 tox | RGS4 inhibitor
c1ccc(CNc2c(-c3cccc(SC4CCCCC4)c3)nc3ccccn23)cc1 | -4% | i | 18µM* | 6.5µM* | i | 5%
Cc1cn(C(=O)c2ccccc2)c(=S)n1-c1ccc(Br)cc1 | -1% | 15µM* | ? | 19% | i | 12%
COc1cccc(CNCCc2c[nH]c3ccccc23)c1OCc1ccc(F)cc1 | -4% | 16µM* | ? | ? | ? | 6%
CCc1c(C)sc2c1CCN(Cc1ccccc1F)C2c1ccccc1 (stereo unspecified) | . | ? | . | . | 18µM* | 0%
CCC(=O)NC1Cc2ccccc2C(c2ccccc2)C1 (stereo unspecified) | . | . | . | . | . | 24µM*
COc1cc(-c2nnc(SCC(=O)c3cc(C)n(CC4CCCO4)c3C)o2)cc(OC)c1OC (stereo unspecified) | -8% | 18µM* | 23% | 10% | i | 9%
COc1ccccc1N(CC(O)COc1ccccc1)S(=O)(=O)c1ccccc1 (stereo unspecified) | 1% | 13µM* | 6% | ? | i | -26%
Cc1ccc(Nc2cc(C(=O)NC3CCCC3)c3ccccc3n2)cc1C | . | i | . | . | i | -4%
Cc1ccc(Cn2c(=O)c3cccnc3n(Cc3ccc(F)cc3)c2=O)cc1 | . | ? | . | . | i | 8%
O=c1[nH]c(SCCOc2ccccc2F)nc2ccccc12 | -1% | ? | 11% | -3% | i | 15%
CC(C)Cc1nc2oc3c(Cl)ncnc3c2c2c1CCC2 | -1% | i | ? | 4.1µM* | i | 18%

From PubChem
